The results in this text go back to PubChem BioAssay (NCI).

Test systems include DU-145 prostate; K-562 leukemia; MALME-3M melanoma; MDA-MB-231 breast; RXF 393 renal; SF-268 CNS; SF-539 CNS; UACC-257 melanoma; M14 melanoma; HCT-15 colon; HT29 colon; SNB-75 CNS; SNB-19 CNS; PC-3 prostate; UACC-62 melanoma; LOX IMVI melanoma; SK-MEL-28 melanoma; U251 CNS; SK-MEL-5 melanoma; SF-295 CNS.
Holding throughout (experiment): NCI-60 one-dose screen, 48 h (100 = growth as untreated, 0 = no growth, -100 = all killed)
Conditions in all cases: 10 µM unless noted

Structures are written as SMILES. About 83,000 compounds went through this panel and 20% of them were active in at least one assay; those are over-represented in the sample as a whole.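 Single-dose data. Exposure time 48 hours. Values below 10 considered active.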 Values without a mark were called inactive. Active and inactive are the calls of the source.

For `CCCOC(=O)c1ccc2c(c1)[N+](=O)C(C(=O)c1ccccc1)=C(C(F)(F)F)[N+]2=O`, the growth in the test with DU-145 prostate was -97.2% (active); in the test with K-562 leukemia it was -74% (active); in the test with MALME-3M melanoma, -73.7% (active); with MDA-MB-231 breast it was -90.4% (active); in the test with RXF 393 renal, -93.2% (active); in the test with SF-268 CNS, -81.4% (active). Besides, the growth is -95% (active) in the test on SF-539 CNS; -94.2% (active) in the test on UACC-257 melanoma; -70.3% (active) with M14 melanoma; -65.7% (active) in the test with HCT-15 colon; -92.1% (active) in the test on HT29 colon; -98.5% (active) in the test with SNB-75 CNS. Also, the growth is -88.9% (active) in the test on SNB-19 CNS; -91.5% (active) with PC-3 prostate; -92.4% (active) in the test with UACC-62 melanoma; -74.7% (active) in the test on LOX IMVI melanoma; -96.8% (active) in the test with SK-MEL-28 melanoma.

Consider `Cc1nn2c(-c3nc4ccc(Cl)cc4[nH]3)c(-c3ccc(F)cc3)nc2s1`, for which the growth in the test with DU-145 prostate is 104%; in the test with K-562 leukemia it was 88.6%; in the test with MALME-3M melanoma, 128%; in the test with MDA-MB-231 breast it was 116%; in the test on RXF 393 renal, 96.6%; in the test on SF-268 CNS, 101%. In addition, the growth in the test on SF-539 CNS is 97.1%; with UACC-257 melanoma, 92.9%; in the test with M14 melanoma it was 95.4%; in the test on HCT-15 colon, 76.4%; with HT29 colon, 94.4%; in the test on SNB-75 CNS, 86.3%. The growth in the test with SNB-19 CNS is 112%; in the test with U251 CNS, 97.6%; with PC-3 prostate it was 78.6%; in the test with SK-MEL-5 melanoma, 90.9%; in the test with LOX IMVI melanoma, 91.1%; with SK-MEL-28 melanoma, 93.8%.

Take `Nc1ccccc1-c1n[nH]c(=O)[nH]c1=O`: the growth in the test on DU-145 prostate was 121%; with K-562 leukemia, 107%; with MALME-3M melanoma it was 106%; in the test on MDA-MB-231 breast, 113%; with SF-268 CNS, 114%; with SF-295 CNS it was 79%. Moreover, the growth was 101% in the test with SF-539 CNS; 99% with M14 melanoma; 104% in the test with HCT-15 colon; 106% in the test with HT29 colon; 89.5% in the test on SNB-75 CNS; 94.2% with U251 CNS. For the same compound, the growth in the test with PC-3 prostate was 96.9%; in the test with UACC-62 melanoma it was 89%; with LOX IMVI melanoma, 97.8%; with SK-MEL-28 melanoma it was 103%.

Take `COc1cccc(Nc2nc(NCCO)c3ccccc3n2)c1`: the growth with DU-145 prostate is 97%; in the test on K-562 leukemia, 42.7%; in the test on MALME-3M melanoma, 75.7%; in the test on MDA-MB-231 breast, 65.3%; in the test with RXF 393 renal it was 70.7%; with SF-268 CNS, 72.5%. In addition, the growth in the test with SF-539 CNS was 81.5%; in the test with UACC-257 melanoma, 95.8%; with M14 melanoma, 77.7%; in the test on HCT-15 colon, 88.6%; in the test on HT29 colon, 100%; with SNB-19 CNS, 76.9%. The growth with U251 CNS is 73.7%; with PC-3 prostate it was 24.4%; with SK-MEL-5 melanoma, 78.2%; in the test on UACC-62 melanoma it was 67.1%; in the test on LOX IMVI melanoma it was 75%; with SK-MEL-28 melanoma, 91.7%.

Regarding `CCN(c1ccc(C(=O)N2CCN(c3ccccc3)CC2)cc1)S(C)(=O)=O`, the growth is 108% with DU-145 prostate; 96.4% in the test with K-562 leukemia; 94.2% in the test on MALME-3M melanoma; 119% with MDA-MB-231 breast; 98.7% with SF-268 CNS; 103% with SF-539 CNS. Moreover, the growth in the test with M14 melanoma was 104%; with HCT-15 colon it was 104%; with HT29 colon, 97.7%; in the test with SNB-75 CNS it was 64.1%; in the test on SNB-19 CNS, 100%; in the test on U251 CNS it was 105%. For the same compound, the growth in the test with PC-3 prostate was 101%; with SK-MEL-5 melanoma, 99.6%; in the test with UACC-62 melanoma, 105%; with LOX IMVI melanoma, 100%; in the test on SK-MEL-28 melanoma it was 108%.

`O=c1nc(NO)[nH]c(=O)n1Cc1ccc(F)cc1`: the growth is 114% in the test on DU-145 prostate; 98.1% with K-562 leukemia; 103% with MALME-3M melanoma; 122% in the test with MDA-MB-231 breast; 104% with SF-268 CNS; 102% in the test with SF-539 CNS. In addition, the growth with M14 melanoma is 107%; with HCT-15 colon, 107%; in the test on HT29 colon, 105%; in the test on SNB-75 CNS, 86.1%; in the test with U251 CNS, 98.6%; in the test on PC-3 prostate, 94.1%. Moreover, the growth in the test with UACC-62 melanoma was 108%; in the test with LOX IMVI melanoma it was 101%; in the test on SK-MEL-28 melanoma, 102%.

Take `c1ccc(-c2nc(N3CCOCC3)c3c4c(sc3n2)CCCCCC4)nc1`: the growth in the test on DU-145 prostate is 76.1%; in the test on K-562 leukemia, 32%; in the test on MALME-3M melanoma, 58.4%; in the test on MDA-MB-231 breast, 63.4%; in the test with SF-268 CNS, 74.1%; in the test on SF-295 CNS, 6.04% (active). The growth in the test on SF-539 CNS is 77%; in the test on M14 melanoma, 59.2%; in the test with HCT-15 colon, 46.9%; with HT29 colon it was 65.9%; with SNB-75 CNS, 29.4%; in the test on U251 CNS, 50.3%. In addition, the growth is 32.2% in the test with PC-3 prostate, 51.7% in the test with UACC-62 melanoma, 69.6% in the test with LOX IMVI melanoma and 75.5% with SK-MEL-28 melanoma.

Take `COc1ccccc1-n1c(SCc2cc(OC)c(OC)c(OC)c2)nc2ccc(Cl)cc2c1=O`: the growth in the test with DU-145 prostate is 30.1%; with K-562 leukemia, 12.7%; in the test with MALME-3M melanoma it was 33%; with MDA-MB-231 breast it was 55.7%; with RXF 393 renal, 61.5%; with SF-268 CNS, 41.6%. Further, the growth in the test with SF-295 CNS is 31.9%; with SF-539 CNS, 64.6%; in the test with M14 melanoma, 15.9%; in the test with HCT-15 colon, 27.8%; in the test with SNB-75 CNS, -4.26% (active); in the test on U251 CNS, 25.6%. In addition, the growth in the test with PC-3 prostate is 19.6%; in the test with SK-MEL-5 melanoma, 27.7%; with UACC-62 melanoma it was 34.3%; in the test with LOX IMVI melanoma, 33.2%; in the test on SK-MEL-28 melanoma, 49.4%.

With `COc1ccc(CSc2nc3cc(OC)c(OC)cc3c(=O)n2-c2ccc(Cl)cc2)cc1`, the growth in the test on DU-145 prostate is 109%; in the test with K-562 leukemia, 93%; with MALME-3M melanoma it was 107%; in the test with MDA-MB-231 breast it was 99.9%; in the test with SF-268 CNS, 101%; in the test on SF-539 CNS, 95.9%. Besides, the growth is 106% in the test on M14 melanoma; 98.6% in the test with HCT-15 colon; 112% in the test on HT29 colon; 92.9% with SNB-75 CNS; 99.8% in the test with SNB-19 CNS; 94.2% with U251 CNS. The growth is 82% in the test on PC-3 prostate; 95.4% with SK-MEL-5 melanoma; 99.4% in the test with UACC-62 melanoma; 98% in the test with LOX IMVI melanoma; 107% in the test on SK-MEL-28 melanoma.
